# Compound activity deposited in PubChem by National Center for Advancing Translational Sciences (NCATS).
# An excerpt weighted towards active compounds, which were near 19% of everything screened.
# HT1080 IDH1KD tx: toxicity to HT-1080 IDH1 knockdown cells (counter line); HT-1080 IDH1 knockdown viability, ATP luminescence, 48 h; Potency, µM (doses to about 46.1 µM), for inactives: at the highest dose activity, negative = toxicity, most hits filed as cytotoxic; 2% of 360,000 active; AID 686971;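 also: 0% = DMSO wells and -100% = cell-free medium wells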
#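 HT-1080-IDH1KD cells (IDH1 knocked down), 750/well in RPMI with 5% FBS, treated with compound 48 h at 37 degrees C. Viability by CellTiter-Glo luminescence, normalised to DMSO and no-cell wells; concentration-response curves classed.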
# HT1080NT lethal: kills 2HG-producing HT-1080-NT fibrosarcoma cells; Potency, µM (series often up to 46.1 µM), without a hit: at the highest dose activity, negative = less viability, hits mostly cytotoxic; 1.6% of 360,000 active; HT-1080-NT fibrosarcoma viability, CellTiter-Glo ATP luminescence, 48 h;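 also: NT is the 2HG producing partner of a matched IDH1 knockdown line; 0% = DMSO-treated cells and -100% = media-only wells without cells; nearly all actives have a fitted effect of over 55% in size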
#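 Fibrosarcoma NT cells, 750 per well in 5% FBS RPMI, were exposed to compound for 48 hours. Viability: CellTiter-Glo luminescence.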
# DT40 TDP1 no CPT: qHTS for Inhibitors of human tyrosyl-DNA phosphodiesterase 1 (TDP1): qHTS in cells in absence of CPT; Potency, µM (series often up to 46.2 µM), inactives show at the top dose activity change, negative = growth inhibition, hits mostly inhibitors; 15% of 420,000 active; DT40 Tdp1-/- hTDP1 cells, no CPT, ATP luminescence, 48 h; also: nearly all actives have a fitted effect of over 55% in size
#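 Cells were dispensed at 400 per well, compounds added by pin tool, plates incubated ≥48 hr at 37 °C, then CellTiter-Glo added for 30 min at room temperature before luminescence reading. Line: DT40 Tdp1-/- complemented with hTDP1; camptothecin omitted.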
# KB-3-1 cytotox: kills parental KB-3-1 adenocarcinoma cells; KB-3-1 viability, CellTiter-Glo ATP luminescence, 72 h; Potency, µM (doses to about 46.1 µM), actives largely listed as cytotoxic; 1.4% of 400,000 active; also: nearly all actives have a fitted effect of over 60% in size
#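 Cytotoxicity in the drug-sensitive parental line KB-3-1 was scored as loss of CellTiter-Glo luminescence following 72 h incubation with compound. Values come from curve fitting of normalized concentration-response data.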
# TDP1 cell CPT: growth inhibition of DT40 Tdp1-/-;hTDP1 cells with camptothecin (screen for TDP1 inhibitors); 12% of 420,000 active; AID 686979; chicken DT40 Tdp1-/-;hTDP1 cells + 20 nM CPT, ATP luminescence, 48 h; Potency, µM (series often up to 46.2 µM), inactives show top-dose activity change, negative = growth inhibition, actives largely listed as inhibitors; also: nearly all actives have a fitted effect of over 55% in size
#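 Chicken DT40 Tdp1-/- cells stably complemented with human TDP1 were seeded at 400 cells/well in medium containing 20 nM camptothecin, exposed to pin-transferred compounds, and grown at 37 °C for at least 48 hr. Viability was read as ATP luminescence.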
# KB-V1 cytotox: KB-V1 MDR subline cytotoxicity | KB-V1 MDR cells viability, CellTiter-Glo, 72 h | Potency, µM (top dose mostly 46.1 µM), hits mostly cytotoxic | 3.4% of 400,000 active | AID 1347076; also: nearly all actives have a fitted effect of over 60% in size
#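 Readout: CellTiter-Glo luminescence, 10 min after addition. Cells: KB-V1 MDR subline, 72 h at 37 degrees C with compound. Analysis: corrected, normalized data fitted to concentration-effect curves.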
# * = called active by the depositor; i = inactive; ? = inconclusive; nt = no result given; [ ] = remark or other dose. Calls follow the shape of the dose curve; as a rule, active = well fitted curve in the direction sought with a large enough effect; inconclusive = small, poorly fitted or top-dose-only effect, or another doubt; inactive = no such curve, though single readings can be large; an effect the other way counts as inactive or inconclusive. Unless noted, % is scaled to controls: 0 for no effect and ±100 for the full control effect; potency is read from the fitted curve at half-maximal effect.
SMILES,HT1080 IDH1KD tx,HT1080NT lethal,DT40 TDP1 no CPT,KB-3-1 cytotox,TDP1 cell CPT,KB-V1 cytotox
CCC(Sc1nc2ccccc2c(=O)n1CCc1ccc(OC)c(OC)c1)C(=O)N(CC)CC (stereo unspecified),nt,nt,6.5µM*,nt,6.5µM*,nt
CCc1ccc(NC(=O)Cn2nnc(C(=O)Nc3cc(C)ccc3OC)c2N)cc1,nt,nt,-28%,nt,-29%,nt
CC(CCc1ccccc1)NC(=O)COc1cc(F)ccc1[N+](=O)[O-] (stereo unspecified),0%,-4%,?,i,1%,i
COc1cccc(N2C(=O)C(CC(=O)Nc3ccc(F)cc3)N(CCC3=CCCCC3)C2=O)c1 (stereo unspecified),nt,nt,16µM*,i,?,?
O=C(OCc1ccccc1F)c1cc([N+](=O)[O-])ccc1N1CCOCC1,-4%,0%,-26%,i,-17%,18µM*
O=C(c1ccc(COc2ccc3ccccc3c2)o1)N1N=C(C(F)F)CC1(O)C(F)F (stereo unspecified),?,?,21µM*,i,?,?
CC(=O)c1c(C)[nH]c(C(=O)OCC(=O)Nc2ccc3c(c2)OCCO3)c1C,5%,3%,21µM*,?,?,21µM*
COc1cc(OC)c(NC(=O)Nc2ccc3c(c2)N(C)C(=O)c2ccccc2S3)cc1Cl,nt,nt,5.8µM*,nt,5.8µM*,nt
Cc1cc(N)n2nc(-c3ccccc3)c(-c3ccccc3)c2n1,8%,13%,1.6µM*,i,1.5µM*,i
CCn1c(N)c(C(=O)NCCOC)sc1=S,13%,19%,0%,i,-3%,i
CCOC(=O)N1CCN(Cc2ccc3c(c2)CN(C(=O)c2sc(C)nc2C)CCO3)CC1,nt,nt,16µM*,nt,-8%[9.04 µM],nt
CN(C)CCCNc1oc(-c2ccccc2Cl)nc1S(=O)(=O)c1ccccc1,-2%,-10%[9.24 µM],?,i,?,?
O=C1C2C3C=CC(CC3)C2C(=O)N1c1cccc(Br)c1 (stereo unspecified),-2%,-9%,-11%,i,-22%,i
CCc1ccc(NC(=O)C(C)OC(=O)c2ccc(NS(=O)(=O)c3ccc(C)c([N+](=O)[O-])c3)cc2)cc1 (stereo unspecified),?,?,?,23µM*,?,?
COc1ccc2nc(NN=C(C)c3ccccn3)cc(C)c2c1,12µM*,-29%,2.9µM*,?,1.6µM*,1.2µM*
COc1ccc(OC)c(/C=C2\SC(N3CCCC(C)C3)=NC2=O)c1 (stereo unspecified),-22%,-4%,21µM*,i,16µM*,i
COc1ccc(-n2sc3ccccc3c2=O)cc1,?,?,2.9µM*,?,3.7µM*,?
CC(=O)c1ccc(OCc2cc(C(=O)N3CCN(c4ccccc4)CC3C)no2)cc1 (stereo unspecified),-6%,-6%,18µM*,i,?,i
Cc1ccc(C)c(NC(=O)Cn2ncc3c(C)n(Cc4ccc(F)cc4)c(C)c3c2=O)c1,nt,nt,?,i,?,i
CCN(CC)C(=O)Oc1ccc2c(=O)c(-c3ccc(OC)cc3)c(C)oc2c1,-22%,-4%,-19%,i,-22%,9.2µM*
CCCCn1nnnc1C1(C)CCC(=O)N1CCCn1ccnc1 (stereo unspecified),?,?,16µM*,13µM*,21µM*,i
CN(C)S(=O)(=O)c1ccc(N2CCCC2)c(C(=O)NNC(=O)c2ccc(F)cc2)c1,-3%,-19%,?,i,-14%,i
O=C(CSc1nnc(-c2cccs2)n1-c1ccccc1)NCC1CCCO1 (stereo unspecified),4%,4%,-14%,i,-4%,i
COc1ccc(NS(=O)(=O)c2cc(NC(=O)c3ccc(=O)[nH]n3)ccc2C)cc1,?,26µM*,18µM*,?,18µM*,?
COC(=O)C1CCCCN1Cc1ccc2c(c1)CN(Cc1cn[nH]c1-c1ccc(F)cc1)CCO2 (stereo unspecified),nt,nt,?,nt,1%[9.04 µM],nt
SMILES,HT1080 IDH1KD tx,HT1080NT lethal,DT40 TDP1 no CPT,KB-3-1 cytotox,TDP1 cell CPT,KB-V1 cytotox
CCC(=O)N1CCc2cc(S(=O)(=O)NCCC(=O)Nc3ccc(C)cc3C)ccc21,nt,nt,23µM*,i,?,i
COc1cccc(NC(=O)C(Sc2nnc(Nc3ccccc3C)s2)c2ccccc2)c1 (stereo unspecified),?,-22%,21µM*,i,16µM*,i
Cn1c2ccccc2c2c(C(=O)N3CCN(C(=O)c4ccco4)CC3)cn(C3CCCCC3)c(=O)c21,?,-20%,?,i,?,i
CC1(C(=O)NS(=O)(=O)c2ccccc2OC(F)(F)F)CCN1C(=O)Cc1ccccc1 (stereo unspecified),0%,26%,-10%,i,1%,i
COc1cccc2cc(C(=O)NCCc3c(C)[nH]c4ccc(F)cc34)c(=O)oc12,nt,nt,nt,i,nt,i
Cc1ccc(Cn2c(=O)n(Cc3ccco3)c(=O)c3sc4ccccc4c32)cc1,nt,nt,?,i,?,i
COc1ccc(C2CC(=O)c3cc(-c4nc(-c5cccc([N+](=O)[O-])c5)cs4)c(=O)n(-c4ccc(C)c(C)c4)c3C2)cc1 (stereo unspecified),nt,nt,0%,i,10%,i
CCOc1ccccc1NC(=S)NC1CCCCC1,?,9%,?,i,-16%,23µM*
Cc1[nH]c2ccc(-c3n[nH]c(=S)n3Cc3ccccc3)cc2c1C,-27%,?,16µM*,i,23µM*,i
Cc1ccc(S(=O)(=O)C(CNC(=O)c2ccc(F)c(F)c2)c2ccco2)cc1 (stereo unspecified),nt,nt,?,i,16µM*,i
Cc1ccccc1-n1nc2c(c1NC(=O)CCCl)CSC2,0%,1%,?,i,?,i
Cc1cccc(C(=O)OCC(=O)Nc2ccccc2C(=O)NC2CC2)c1,-1%,1%,7%,i,-26%,i
O=C(O)c1ccc(N=Nc2c(O)[nH]c3ccccc23)cc1,?,6%,?,?,?,?
COc1cc2nc(SCC(=O)Nc3ccccc3C)n3nc(CCn4c(C)nc5ccccc54)nc3c2cc1OC,nt,nt,3.3µM*,i,2.9µM*,i
CC1(C(=O)Nc2cccc(C#N)c2)CCN1C(=O)CCc1ccccc1 (stereo unspecified),2%,3%,?,i,?,i
O=C(N/N=C\c1ccc(Cl)cc1)C1=NOC2COC3(CCN(c4ccc([N+](=O)[O-])cc4)CC3)OCC12 (stereo unspecified),0%,-24%,6.5µM*,?,10µM*,?
